# Source: PubChem BioAssay (NCATS)
# Records with an inconclusive call do not appear. Calls of active or inactive are those of the source. Calls come from the whole dose curve; as a rule, active = well fitted curve in the direction sought with a large enough effect; inconclusive = small, poorly fitted or top-dose-only effect, or another doubt; inactive = no such curve, though single readings can be large; an effect the other way counts as inactive or inconclusive.
# Columns and labels:
# [1] = Drug repurposing screens with cells derived from glioblastoma tumor samples (AID 1345199); conditions: GBM patient neurospheres viability, ATP luminescence, 48 h; note: nearly all actives have a fitted effect of over 40% in size; for activity, negative = cell killing: % is set by controls: 0 for no effect and ±100 for the full control effect
# In short: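 Primary testing used CD133+ neurospheres from four GBM patients, seven concentrations, 48 h exposure and ATP-based viability; confirmation added three slower-growing patient lines.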
# [2] = qHTS assay to identify inhibitors of the type 1 interferon - major histocompatibility complex class I in skeletal muscle: Counter screen cell viability and HiBit confirmation (AID 1347412); conditions: iHSKM muscle cells + IFN-b, HiBiT or CellTiter-Glo, 24 h; for activity change, negative = inhibition: at 45.9 µM (top of the series); for activity change, negative = inhibition: % is set by controls: 0 for no effect and ±100 for the full control effect; for all read-outs here: nearly all actives have a fitted effect of over 60% in size
# In short: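 After 24 h with human IFN-beta (4 ng/ml) and compound titrations (top 46 uM final, 1:3, 12 points), HLA-B HiBit myoblasts were lysed for either Nano-Glo HiBiT luminescence or CellTiter Glo viability on paired plates.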
# [3] = test system: SKOV3; experiment: Primary qHTS to identify gynecologic anti-cancer compounds using libraries of approved drugs and bioactive compounds (AID 1345084); conditions: Gynecologic cancer cell panel viability, ATPlite luminescence, 48 h; series mostly up to 57.5 µM; note: nearly all actives have a fitted effect of over 55% in size
# In short: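 In this quantitative HTS, cell killing is estimated from loss of ATP-dependent luciferase light. Cells see five compound concentrations over a 48 h exposure.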
# [4] = at 20 µM (top of the series), tumour line C
# [5] = at 21.2 µM (top of the series), tumour line B
# [6] = at 45.9 µM (top of the series), tumour line B
# [7] = at 46.1 µM (top of the series), tumour line C
# Potency is the fitted concentration of half-maximal effect.
smiles,measurement,setting,value
NS(=O)(=O)c1cc(Cl)c(Cl)c(S(N)(=O)=O)c1,"activity, negative = cell killing",[1]; [4],4.89% (inactive)
same,"activity, negative = cell killing",[1]; [5],-0.766% (inactive)
same,"activity, negative = cell killing","[1]; at 21.2 µM (top of the series), tumour line D",5.15% (inactive)
same,"activity, negative = cell killing","[1]; at 21.3 µM (top of the series), tumour line A",-15% (inactive)
CN(C)CCN(Cc1ccc(Cl)cc1)c1ccccn1,"activity, negative = cell killing",[1]; [4],-14.6% (inactive)
same,"activity, negative = cell killing",[1]; [5],-16.9% (inactive)
same,Potency,[1]; tumour line A,10 µM (active)
O=C(CCCN1CCN(c2ccc(F)cc2)CC1)NC1c2ccccc2CSc2ccccc21 (configuration not stated),Potency,[1]; tumour line A,3.98 µM (active)
CC1(C)CC(=O)c2c(C(F)(F)F)nn(-c3ccc(C(N)=O)c(NC4CCC(O)CC4)c3)c2C1 (configuration not stated),Potency,[2]; HiBiT,0.0701 µM (active)
CNC(=O)c1cc(Oc2ccc(NC(=O)Nc3ccc(Cl)c(C(F)(F)F)c3)c(F)c2)ccn1,"activity change, negative = inhibition",[2]; HiBiT,-24.1% (inactive)
CNC(=O)c1ccc2c(C(=Nc3cccc(CN(C)C)c3)c3ccccc3)c(O)[nH]c2c1,"activity change, negative = inhibition",[2]; HiBiT,-0.844% (inactive)
CC(C)CNc1ccnc(NCc2csc(-c3ccccc3)n2)n1,Potency,[3],11.2 µM (active)
Cc1cnc(Nc2cccc(CN3CCOCC3)c2)nc1Nc1cccc(S(=O)(=O)NC(C)(C)C)c1,Potency,[3],0.794 µM (active)
same,Potency,[2]; HiBiT,7.01 µM (active)
CS(=O)(=O)c1ccc(C2=C(c3ccccc3)C(=O)OC2)cc1,"activity, negative = cell killing",[1]; [6],-11.3% (inactive)
same,"activity, negative = cell killing",[1]; [7],-14.3% (inactive)
Nc1ncnc2c1c(-c1cccc(OCc3ccccc3)c1)cn2C1CC(CN2CCC2)C1 (configuration not stated),Potency,[2]; HiBiT,22.2 µM (active)
COc1ccc(-c2ccc3ncc4c(c3c2)n(-c2ccc(N3CCNCC3)c(C(F)(F)F)c2)c(=O)n4C)cn1,Potency,[2]; Viability,4.43 µM (active)
COc1cc2c(cc1OC)CC(=O)N(CCCN(C)C[C@H]1Cc3cc(OC)c(OC)cc31)CC2,"activity, negative = cell killing",[1]; [6],-14.4% (inactive)
same,"activity, negative = cell killing","[1]; at 45.9 µM (top of the series), tumour line D",-19.2% (inactive)
same,"activity, negative = cell killing",[1]; [7],-34% (inactive)
same,Potency,[1]; tumour line A,11.2 µM (active)
